Unmarked numbers belong to inactive results. Activity calls are given as the source filed them.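 How the source made its calls: active means thallium flux through the channel raised or lowered by more than 3 SD from vehicle-only wells, actives on both sides; inactive means the rest.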
Experiments:
Assay in all cases: modulators of BK channel variants, profiling panel, selectivity assay, cell-based, U2OS BacMam, thallium flux, beta subunits (AID 1259406);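 further: initial slope of Thallos dye fluorescence rise after thallium is added; log ratio against the mean of 0.3% DMSO vehicle wells on the same plate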
[1] = tested on: F380Y; conditions: at 30 µM
[2] = tested on: F380Y/beta1; conditions: at 30 µM
[3] = tested on: F380Y/beta2Delta; conditions: at 30 µM
[4] = tested on: F380Y/beta4; conditions: at 30 µM
[5] = target: Calcium-activated potassium channel subunit alpha-1 (Homo sapiens) + Leucine-rich repeat-containing protein 26 (Homo sapiens) (UniProt Q12791+Q2I0M4); conditions: F380Y/Slo1WT/gamma1, at 30 µM
[6] = tested on: R275C; conditions: at 30 µM
[7] = tested on: R275C/beta1; conditions: at 30 µM
[8] = tested on: R275C/beta2Delta; conditions: at 30 µM
[9] = tested on: R275C/beta4; conditions: at 30 µM
[10] = tested on: R275C/Slo1WT/beta2; conditions: at 30 µM

Calcium-activated potassium channel subunit alpha-1 (Homo sapiens) + Leucine-rich repeat-containing protein 26 (Homo sapiens), sequence (Q2I0M4 whole entry, looked up, one chain of several): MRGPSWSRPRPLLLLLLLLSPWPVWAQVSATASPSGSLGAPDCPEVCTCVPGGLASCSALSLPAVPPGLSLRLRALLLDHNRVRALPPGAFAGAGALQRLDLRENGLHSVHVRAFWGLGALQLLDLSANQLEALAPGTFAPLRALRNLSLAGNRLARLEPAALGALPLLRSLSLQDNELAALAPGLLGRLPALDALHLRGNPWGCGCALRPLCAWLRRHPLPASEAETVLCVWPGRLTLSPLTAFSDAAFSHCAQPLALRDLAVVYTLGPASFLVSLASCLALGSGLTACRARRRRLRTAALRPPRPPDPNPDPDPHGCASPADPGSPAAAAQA

Compound	log fold change Tl+ flux [1]	log fold change Tl+ flux [2]	log fold change Tl+ flux [3]	log fold change Tl+ flux [4]	log fold change Tl+ flux [5]	log fold change Tl+ flux [6]	log fold change Tl+ flux [7]	log fold change Tl+ flux [8]	log fold change Tl+ flux [9]	log fold change Tl+ flux [10]
O=C(NCC1CC1)c1ccccc1NS(=O)(=O)c1cccc2nonc12	0.0757	0.0238	0.0491	0.0071	-0.00954	1.3e-05	0.0417	0.0268	0.0533	0.0216
CC(=O)Oc1ccc(OC(C)=O)c2cc3c(OC(C)=O)ccc(OC(C)=O)c3cc12	-0.0214	-0.0286	-0.0254	0.0175	0.0282	-0.0106	-0.0199	-0.0114	-0.0622	0.0234
N#Cc1cccc(CSc2ncnc(N)n2)c1	0.00879	0.0215	0.00942	-0.00378	0.019	0.0199	-0.0244	0.0122	0.019	0.00642
CC(=O)Nc1ccc(OCC(=O)N2CCN(c3ncc(C(F)(F)F)cc3Cl)CC2)cc1	0.046	0.0214	0.00987	0.125 (active)	0.039	0.0368	0.00256	0.0353	0.0246	0.0473
COC(=O)C(C#N)=CN(C)C	0.0153	0.000638	0.00933	0.0217	-0.0293	0.0113	0.0127	0.0244	-0.00979	-0.0171
O=C(O)c1nnn(-c2ccccc2Oc2ccc(Cl)cc2Cl)c1-c1ccccc1	0.0736	0.343 (active)	0.17 (active)	0.243 (active)	0.127 (active)	-0.021	0.297 (active)	0.113 (active)	0.287 (active)	0.0348
CCOC(=O)Cn1c(-c2c(Cl)cccc2Cl)noc1=O	0.00248	-0.00728	-0.0091	-0.00368	-0.0669	0.0179	-0.00444	0.0184	-0.018	0.00072
O=C(NCc1ccc2c(c1)OCO2)C1CCN(C(=O)OCc2ccccc2)CC1	0.035	-0.0838 (active)	-0.059	-0.064	0.019	0.0676	0.0117	-0.0269	-0.0162	0.0194
Cc1ccc(C(C)NC(=O)c2ccc(Cl)c(Cl)c2)c(C)c1 (stereo not given)	-0.0383	-0.0447	-0.0218	-5.9e-05	-0.119 (active)	-0.0401	0.0121	-0.00757	0.00443	-0.0265
O=C(c1ccccc1)c1c(Cl)cc(C(F)(F)F)cc1Cl	-0.0258	0.0352	0.0614	0.0559	0.0324	0.00162	0.0087	0.0434	0.000317	0.0159
O=C(NC(=O)C12CC3CC(CC(C3)C1)C2)Nc1ccc(Cl)cc1	0.00432	-0.0267	-0.0384	-0.0415	0.0168	-0.00652	-0.0129	-0.0163	0.0337	-0.0195
O=C1c2cccc3c(Sc4ccccc4)ccc(c23)C(=O)N1CCc1ccccn1	0.00854	-0.00319	-0.0137	0.0446	0.0111	-0.0274	-0.0207	0.02	-0.00592	0.0318
Cc1oc(S(=O)(=O)N2CCOCC2)cc1C(=O)Nc1ccc(F)cc1	0.119 (active)	-0.00781	-0.0147	-0.000333	0.0253	0.0114	0.0125	0.00085	0.00598	-0.0174
CSc1cc(C(C)(C)C)[nH]n1	-0.125 (active)	-0.0178	-0.218 (active)	-0.423 (active)	0.0568	0.0547	0.173 (active)	-0.014	0.047	0.0223
Cc1nn(Cc2nnn(CC(=O)NN=Cc3ccc(Cl)cc3)n2)c(C)c1Br	0.0697	0.0216	0.00259	-0.0438	0.0569	0.0224	-0.0427	-0.045	0.011	0.0426
Cc1c(Br)sc2sc(-c3ccnc(SCc4ccccc4)n3)c(C)c12	-0.00256	-0.0227	-0.00739	-0.0356	0.0451	-0.000555	-0.0282	0.0157	-0.00767	-0.00994
COC(=O)c1c(S(=O)(=O)N2CCOCC2)c(C)n(C)c1C	0.000226	0.0187	-0.00469	0.00738	0.0534	-0.00135	0.0384	0.108 (active)	0.0019	-0.000777
CN1CCN(CC(=O)Nc2ccccc2Oc2ccccc2)CC1	0.0235	0.0196	0.0764	0.0239	0.0414	-2.9e-05	0.00212	0.00784	0.00808	0.0378
Cn1c(SCc2ccc(C(F)(F)F)cc2)nnc1C(F)(F)F	-0.0854	0.00114	-0.0293	0.0223	-0.00125	-0.0523	-0.14 (active)	-0.0607	-0.153 (active)	-0.00318
CCOC(=O)c1c[nH]n2c(=O)c3c(nc12)CCC3	0.0447	0.0491	0.00798	-0.00836	-0.00512	-0.0014	0.00358	0.00309	0.0387	-0.0235
COCCCNC(=O)C(C#N)=CN(C)C	-0.062	-0.0601	-0.103 (active)	0.0041	-0.0197	-0.0308	-0.0584	-0.0395	-0.0325	0.0541
CN(NC(=O)c1ccc(Cl)s1)c1cnn(-c2cc(Cl)cc(Cl)c2)c(=O)c1Cl	0.0366	-0.0161	0.019	0.00909	-0.0561	-0.0148	0.00182	0.046	-0.0313	-0.00119
Cc1c(C(=O)CSc2n[nH]c(=O)n2C(C)c2ccccc2)sc2ccc(Cl)cc12 (stereo not given)	0.0243	0.0267	0.0136	-0.00607	0.0185	0.0226	0.0417	0.0219	0.0303	-0.0119
CSc1nnc(SCC(=O)c2ccc3c(c2)OCCO3)s1	-0.00388	-0.019	-0.0362	-0.049	-0.0346	-0.06	-0.119 (active)	-0.146 (active)	-0.0816 (active)	-0.0418
CS(=O)(=O)C(C#N)=NNc1ccc(OC(F)(F)F)cc1	0.0798	0.148 (active)	0.0975	0.0278	0.0802	0.0522	0.0751	0.119 (active)	0.0407	-0.0347
Cc1cc2c(NC(=O)c3ccccc3C(=O)O)cccc2nn1	-0.0132	0.714 (active)	-0.0393	0.0303	0.0158	0.0158	-0.0051	-0.00027	-0.0138	-0.00217

— PubChem BioAssay
